This is part of a sample that, as a whole, favours compounds with a hit. Of some 79,000 tested, about 15% had one in any assay. Unmarked numbers belong to inactive results. The source made the active and inactive calls. Rule as the data show it: active = growth inhibition above about 70%; inactive = the rest.

The results in this text go back to PubChem BioAssay (NCI).

The nature of the test: NCI Yeast Anticancer Drug Screen. Data for the cln2 rad14 strain (AID 165).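 Also: 0% = growth equal to vehicle treated cultures.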 The following applies: S. cerevisiae cln2 rad14 strain, stronger effect = higher value. The protocol:
Growth inhibition of yeast strains with defined genetic alterations is measured as a screen for potential anti-cancer activity. Selected strains with alterations in DNA damage repair or cell cycle control were exposed to compounds and growth inhibition was measured relative to vehicle treated controls. The strain used in this assay is cln2 rad14

[1] abbreviates: at 5.0 µM (retest, dose inferred, filed as 0.5).
Where [2] appears, read: at 50.0 µM (retest, dose inferred, filed as 5.0).

As for `COc1cc(C2C3=C(COC3=O)Oc3cc4c(cc32)OCO4)cc(OC)c1O` (configuration not stated), the growth inhibition reads like this: under setting [1], 8%; under setting [2], 51%; (at 50.0 µM) 55.1%.

With `CCOC(=O)Nc1ccc(C)c(NC(=O)OCC)c1`, the growth inhibition is, setting by setting: under setting [1], 11%; under setting [2], 23%; (at 50.0 µM) -38.4%.

Take `O=C(Oc1ccc([N+](=O)[O-])cc1)c1ccc([N+](=O)[O-])cc1`: the growth inhibition under setting [1] is 18%, the growth inhibition under setting [2] was 28% and the growth inhibition (at 50.0 µM) was 31.1%.

With `CNC(=O)OCc1c(COC(=O)NC)c(C)n(-c2ccc(Br)cc2)c1C`, the growth inhibition under setting [1] was 10%, the growth inhibition under setting [2] is -81% and the growth inhibition (at 50.0 µM) was 30%.

`CC1(c2ccccc2)O[C@@H]2C[C@H]3[C@@H]4CCC5=CC(=O)C=C[C@]5(C)[C@@]4(F)[C@@H](O)C[C@]3(C)[C@]2(C(=O)CO)O1` (some centres not stated): the growth inhibition reads like this: under setting [1], 6%; under setting [2], 15%; (at 50.0 µM) 95.8% (active).

Take `CC(=O)CC(c1ccccc1)c1c(O)c2ccccc2oc1=O` (configuration not stated): the growth inhibition is, setting by setting: under setting [1], 22%; under setting [2], 90% (active); (at 50.0 µM) 54.6%.

As for `CCN(CC)CCNc1ccc2nc(C)n3c4ccc(O)cc4c(=O)c1c23`, the growth inhibition under setting [1] is 28%, the growth inhibition under setting [2] was 28% and the growth inhibition (at 50.0 µM) was 18.6%.

For the compound `CC(C)OP(=O)(OC(C)C)C(=NCCO)NNc1ccc([N+](=O)[O-])cc1`, the growth inhibition was 25% under setting [1], 48% under setting [2] and 9.95% (at 50.0 µM).

With `Fc1ccc(Nc2ccc3ccccc3c2)cc1`, the growth inhibition was -3% under setting [1], 67% under setting [2] and 92.1% (active) (at 50.0 µM).

As to `CC1=CC(C)(C)SC(SSSC2=NC(C)=CC(C)(C)S2)=N1`, the growth inhibition was -9% under setting [1], 6% under setting [2] and 2.9% (at 50.0 µM).

`CC12CCC(CC(=O)/C1=C(/Br)I)C2(C)C` (configuration not stated): the growth inhibition was 40% under setting [1], 68% under setting [2] and 63% (at 50.0 µM).

As for `CC(CC/C(=N/O)c1ccccc1)(CC/C(=N\O)c1ccccc1)[N+](=O)[O-]` (configuration not stated), the growth inhibition by setting is: under setting [1], 2%; under setting [2], 39%; (at 50.0 µM) 91.7% (active).

Turning to `CNC(=O)OCc1c2ccncc2c(C)c2c1[nH]c1ccccc12`, the growth inhibition is 44% under setting [1], 84% (active) under setting [2] and 83.2% (active) (at 50.0 µM).

Turning to `OC1(C#CI)CCCCC1`, the growth inhibition is, setting by setting: under setting [1], -28%; under setting [2], 98% (active); (at 50.0 µM) 99.2% (active).
